According to PubChem BioAssay (NCI):
Compounds without any hit were thinned out: in the full panel of roughly 83,000, 20% have a hit.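 Single-concentration screen, 48 h exposure, 96-well plates. Endpoint: percent growth. Below 10 = active.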 Unmarked numbers belong to inactive results. Activity calls are given as the source filed them.

What follows are molecules tested on ACHN renal (assay: NCI-60 one-dose screen, 48 h (100 = growth as untreated, 0 = no growth, -100 = all killed)). Details: 10 µM unless noted.

**Q.** Which growth does the source give for `COc1ccc(/C=C/c2cc(OC)c(OC)c(OC)c2)cc1NC(=O)/C=C/c1ccc(F)cc1` here?
**A.** 48.4%

**Q.** Which growth does the source give for `Nc1cc2nc3ccccc3nc2cc1N` here?
**A.** 99.2%

**Q.** For `CN[C@@]1(c2ccccc2Cl)CCCC[C@@H]1NCC1CCCO1` (some centres not stated), which growth is on record?
**A.** 99.4%

**Q.** `COc1cc2c(cc1OCCCn1c(-c3ccccn3)nc3ccccc31)N=C[C@@H]1CCCN1C2=O` was tested. Which growth did it give?
**A.** -64.9% (active)

**Q.** `O=C(CC1(O)C(=O)Nc2ccc(Cl)cc21)c1ccc(C(=O)NCC2CCC3(CC2)OOC2(CCCCC2)OO3)cc1` (configuration not stated) was tested. Which growth did it give?
**A.** -87.3% (active)

**Q.** How did the growth turn out when `CNC12C3C4C1C1C2C3C41C(=O)N[C@H](C(=O)N(C)[C@H](C[C@@H](OC(C)=O)c1nc(C(=O)N[C@@H](Cc2ccccc2)C[C@H](C)C(=O)OC)cs1)C(C)C)C1CC1` (some centres not stated) was run?
**A.** 23.2%

**Q.** Which growth does the source give for `c1cc2c(c3c1CCNC3)OCO2` here?
**A.** 111%
